In PubChem BioAssay AID1159580 (chemical genetic matrix, 2015):
Several values for one entry are separate records, joined by “and”; a condition that tells them apart may be missing. Identical values can stand only once. In all, about 5,500 compounds went through this assay and about 2,000 (36%) were called active. Not shown: some 18% with an inconclusive outcome. Rule as the data show it: active = normalized growth mostly below about 0.91 (no sharp cut-off); inconclusive = no clear call, values can overlap the other calls; inactive = mostly above about 0.92. This is one part of the list.

Assay: chemical genetic growth profiling, strain panel (AID 1159580);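 also: tested at 20 µM; growth read once vehicle control cultures reached saturation at 30 °C; 1 = growth at the plate median or of vehicle wells; lower values mean less growth of the strain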
Conditions: S. cerevisiae deletion strains, growth OD

Measured: normalized growth

COc1ccc2[nH]cc(CCNC(C)=O)c2c1
inactive: locus YAL013W, strain DEP1, stronger effect = lower value 1.01 | locus YAL021C, strain ccr4, stronger effect = lower value 0.977 | locus YAL026C, strain drs2, stronger effect = lower value 0.983 | locus YAL030W, strain snc1, stronger effect = lower value 0.984 | locus YAL040C, strain CLN3, stronger effect = lower value 0.996 | locus YBL061C, strain skt5, stronger effect = lower value 0.969 | locus YBR009C, strain hhf1, stronger effect = lower value 0.983 | locus YBR021W, strain FUR4, stronger effect = lower value 1.01 | locus YBR023C, strain chs3, stronger effect = lower value 0.979 | locus YBR171W, strain sec66, stronger effect = lower value 0.966 | locus YBR229C, strain ROT2, stronger effect = lower value 1.02 | locus YBR231C, strain swc5, stronger effect = lower value 0.971 | locus YBR279W, strain paf1, stronger effect = lower value 0.978 | locus YCL011C, strain gbp2, stronger effect = lower value 0.979 | locus YCL016C, strain dcc1, stronger effect = lower value 0.972 | locus YCL029C, strain bik1, stronger effect = lower value 1.02 | locus YCL061C, strain MRC1 (second series), stronger effect = lower value 1.01 | locus YCL061C, strain MRC1, stronger effect = lower value 0.984 | locus YCL069W, strain vba3, stronger effect = lower value 0.977 | locus YCR088W, strain abp1, stronger effect = lower value 0.968 | locus YDL005C, strain med2, stronger effect = lower value 0.959 | locus YDL035C, strain GPR1, stronger effect = lower value 1.01 | locus YDL040C, strain nat1, stronger effect = lower value 0.971 | locus YDL074C, strain BRE1, stronger effect = lower value 1.02 | locus YDL101C, strain DUN1, stronger effect = lower value 1.01 | locus YDL134C, strain PPH21, stronger effect = lower value 1.01 | locus YDL185W, strain tfp1, stronger effect = lower value 1.03 | locus YDL192W, strain arf1, stronger effect = lower value 1.03 | locus YDR001C, strain nth1, stronger effect = lower value 0.973 | locus YDR069C, strain doa4, stronger effect = lower value 0.958 | locus YDR101C, strain arx1, stronger effect = lower value 1.02 | locus YDR137W, strain rgp1, stronger effect = lower value 0.992 | locus YDR150W, strain NUM1, stronger effect = lower value 1 and 1.01 | locus YDR159W, strain sac3, stronger effect = lower value 0.943 | locus YDR162C, strain NBP2, stronger effect = lower value 1.02 | locus YDR195W, strain ref2 0.959 | locus YDR297W, strain sur2, stronger effect = lower value 0.967 | locus YDR318W, strain mcm21, stronger effect = lower value 1.02 | locus YDR334W, strain swr1, stronger effect = lower value 0.969 | locus YDR335W, strain msn5, stronger effect = lower value 0.977 | locus YDR363W, strain ESC2, stronger effect = lower value 0.996 | locus YDR388W, stronger effect = lower value 1.02 | locus YDR392W, strain spt3, stronger effect = lower value 0.958 | locus YDR502C, strain sam2, stronger effect = lower value 1.03 | locus YEL003W, strain gim4, stronger effect = lower value 0.974 | locus YEL037C, strain rad23, stronger effect = lower value 0.966 | locus YEL061C, strain CIN8 (second series), stronger effect = lower value 0.972 | locus YEL061C, strain CIN8, stronger effect = lower value 1 | locus YER002W, strain NOP16, stronger effect = lower value 0.999 | locus YER015W, strain faa2, stronger effect = lower value 0.981 | locus YER016W, strain bim1, stronger effect = lower value 0.975 | locus YER110C, stronger effect = lower value 1.02 | locus YER111C, strain swi4, stronger effect = lower value 0.976 | locus YER155C, strain BEM2 (second series), stronger effect = lower value 0.971 | locus YER155C, strain BEM2, stronger effect = lower value 0.998 | locus YER167W, strain BCK2, stronger effect = lower value 1.01 | locus YFR010W, strain ubp6, stronger effect = lower value 0.955 | locus YGL078C, strain dbp3, stronger effect = lower value 1.02 | locus YGL086W, strain mad1, stronger effect = lower value 1.02 | locus YGL167C, strain pmr1, stronger effect = lower value 0.96 | locus YGL173C, strain kem1, stronger effect = lower value 0.955 | locus YGL227W, strain vid30, stronger effect = lower value 0.962 | locus YGL240W, strain doc1, stronger effect = lower value 0.963 | locus YGL248W, strain PDE1, stronger effect = lower value 1.01 | locus YGL253W, strain hxk2, stronger effect = lower value 0.983 | locus YGR078C, strain PAC10, stronger effect = lower value 1.02 and 1.01 | locus YGR135W, strain pre9, stronger effect = lower value 1.03 | locus YGR229C, strain SMI1, stronger effect = lower value 1.01 | locus YGR252W, strain gcn5, stronger effect = lower value 1.05 | locus YHR013C, strain ard1, stronger effect = lower value 0.968 | locus YHR027C, strain rpn1, stronger effect = lower value 0.994 | locus YHR030C, strain SLT2, stronger effect = lower value 0.998 and 0.997 | locus YHR079C, strain IRE1 (second series), stronger effect = lower value 1.02 | locus YHR079C, strain IRE1, stronger effect = lower value 0.998 | locus YHR094C, strain hxt1, stronger effect = lower value 1.02 | locus YHR129C, strain ARP1, stronger effect = lower value 1 | locus YHR142W, strain chs7, stronger effect = lower value 0.964 | locus YHR200W, strain rpn10, stronger effect = lower value 1.03 | locus YIL066C, strain RNR3, stronger effect = lower value 1.01 | locus YIL073C, strain SPO22, stronger effect = lower value 1.08 | locus YIL125W, strain kgd1, stronger effect = lower value 1.03 | locus YIR030C, strain dcg1, stronger effect = lower value 1.03 | locus YJL092W, strain hpr5, stronger effect = lower value 0.974 | locus YJL095W, strain BCK1 (second series), stronger effect = lower value 0.971 | locus YJL095W, strain BCK1, stronger effect = lower value 1.02 | locus YJL115W, strain asf1, stronger effect = lower value 0.969 | locus YJL129C, strain trk1, stronger effect = lower value 0.967 | locus YJL134W, strain LCB3, stronger effect = lower value 1 | locus YJL154C, strain vps35, stronger effect = lower value 0.957 | locus YJL164C, strain tpk1, stronger effect = lower value 0.986 | locus YJL166W, strain qcr8, stronger effect = lower value 0.979 | locus YJL168C, strain set2, stronger effect = lower value 1.03 | locus YJL187C, strain SWE1 (second series), stronger effect = lower value 1.01 | locus YJL187C, strain SWE1, stronger effect = lower value 0.979 | locus YJR043C, strain POL32, stronger effect = lower value 0.994 | locus YJR066W, strain TOR1, stronger effect = lower value 0.941
